Experimental data taken from PubChem BioAssay AID2669 (National Center for Advancing Translational Sciences (NCATS), 2010).
Results filed as inconclusive are left out. Calls of active or inactive are those of the source. Calls follow the shape of the dose curve; as a rule, active = well fitted inhibition curve with a large enough effect; inconclusive = small, poorly fitted or top-dose-only effect, or effect the other way; inactive = flat fitted curve, though single readings scatter.

Assay: qHTS Assay Multiplex Screening to Identify Dual Action Probes in a Cell Model of Huntington: Cytoprotection (Protease relase)
Conditions: PC12 HttQ103 cells, Cytotox-Glo protease release, 40 h; series mostly up to 46.1 µM; activity change, negative = inhibition: at the top concentration
Text: NIH Chemical Genomics Center [NCGC]
NIH Molecular Libraries Probe Production centers Network [MLPCN]
Assay Submitter (PI): Wei Zheng
Huntington's disease is a neurodegenerative disorder caused by a trinucleotide repeat expansion in Exon 1 of the Huntingtin gene. The CAG trinucleotide encodes glutamine and polyglutamine expansions cause cell death in selective areas of the brain. Huntington polyglutamine repeats have the tendency to form aggregates which are observable in later stages of the disease. The exact nature of the aggregates, whether toxic, protective, or insignificant, is unclear.
A stable PC12 cell line containing a gene fusion of Exon 1 of the Huntingtin gene linked to GFP under the control of the inducible ecdysone promoter were used as the cell-based model of Huntington Disease for high throughput screening. Exon 1 of the Huntingtin gene contained an expansion of 103 polyglutamines (Q103) which, when expressed, caused cell death and distinct, bright GFP aggregates. The amount of cell death and the size and intensity of GFP aggregates increased over time and induction level. In the primary screen, cell death were quantified with a measurement of ATP content in the cells. A maximal 40-50% of cell death was observed when the Huntington gene was induced in this cell line.
We optimized this assay in a homogeneous 1536 well format. A quantitative high throughput screen (qHTS) was conducted on the PC12 cells which were induced to express the toxic fusion construct. Small molecules which prevented cell death were considered hits, and were further studied. The present assay is an alternate assay for cytoprotection using Promega's Cytotox-Glo reagent.
PC12 cells stably containing a construct with an ecdysone inducible promoter expressing GFP fused to the exon 1 of HTTQ103 (Huntington protein which containing a 103 ployglutamine expansion) were used.
NCGC Assay Protocol Summary:
Sequence, Parameter, Description
1, Reagent, 5 uL 1500 cells/well 1536 TC treated White clear bottom plate
2, Compound, 23 nL Tebufenozide inducer (100 nM final) to all columns
3, Compound, 23 nL 40 uM to 0.5 nM Libraries
5, Reagent, 2 ul Promega's Cytotox-Glo assay reagent
6, Detector, 4 sec integration with a Viewlux Luminescent
Media consisted of phenol red free DMEM + 5% equine serum (Hyclone # SH30072.03 ), 5% supplemented Bovine Calf Serum (Hyclone # SH30074.03 ), 1x pen/strep, no G418

SMILES | activity change, negative = inhibition | Potency
C[C@H]1CC[C@@]2(NC1)O[C@@H]1C[C@H]3[C@@H]4CC=C5C[C@@H](O)CC[C@]5(C)[C@@H]4CC[C@]3(C)[C@@H]1[C@@H]2C | 15% (inactive) | 
Oc1cc(Cl)ccc1Oc1ccc(Cl)cc1Cl | -6.35% (inactive) | 
NC(=O)c1sc2nc3c(c(-c4cccs4)c2c1N)CCCC3 | -20.3% (inactive) | 
O=C1C=C2C=C[C@H]3C[C@@]2(O1)[C@H]1CCCCN31 |  | 0.794 µM (active)
C[C@@]1(CO)[C@H](O)CC[C@@]2(C)[C@H]1CC[C@H]1C[C@@H]3C[C@@]12CC[C@]3(O)CO | 8.07% (inactive) | 
CC[C@]1(C2=NCCN2)Cc2ccccc2O1 | 6.43% (inactive) | 
CCC(C)C(=O)OC1C(O)C2C(CN3CC(C)CCC3[C@]2(C)O)C2C[C@]34O[C@@]5(O)C(OC(=O)C(C)(O)CC)CCC3(C)C5C(OC(C)=O)C(OC(C)=O)C4[C@@]21O (some centres not stated) | 13.4% (inactive) | 
